# Values without a mark were called inactive. Inconclusive results are not listed. A call without a number means that no potency is given here. The source made the active and inactive calls. Unless noted, calls come from the whole dose curve; as a rule, active = well fitted curve in the direction sought with a large enough effect; inconclusive = small, poorly fitted or top-dose-only effect, or another doubt; inactive = no such curve, though single readings can be large; an effect the other way counts as inactive or inconclusive.
# Key:
# [1] = Viability counterscreen for antagonist of constitutive androstane receptor (CAR) against the NCATS DSHEA and TCM libraries (AID 1794837);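 note: compound exposure lasted 24 h before viability reading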
# Method in brief: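 Viability was measured by CellTiter-Fluor fluorescence (405/540 nm, 1 hr) in HepG2-CYP2B6-hCAR cells. Cells were co-treated 24 hr with 48 uM CITCO (final), antagonist mode, and test substances.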
# [2] = Viability counterscreen for agonist of constitutive androstane receptor (CAR) against the NCATS DSHEA and TCM libraries (AID 1794838)
# Method in brief: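 Cell viability, from CellTiter-Fluor fluorescence (405/540 nm), was scored after a 24 h, 37C exposure of HepG2 cells carrying CYP2B6 reporter and hCAR to test substances in presence of 0.75 uM PK11195.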
# [3] = HepG2 viability counterscreen (readout 2: ATP content) against the NCATS DSHEA and TCM libraries (AID 1794840);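 note: HepG2 cells exposed to substances for about 24 h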
# Method in brief: (§1)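 Readout 1: cellular protease activity, GF-AFC substrate (25 uM final, 30 min, fluorescence 380/510 nm). Readout 2: ATP content by CellTiter-Glo luminescence after 30 min at RT. Both follow ~24 h exposure of HepG2 cells (1,000/well) to substances.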
# [4] = HepG2 viability counterscreen (readout 1: protease activity) against the NCATS DSHEA and TCM libraries (AID 1794841);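 note: cells exposed to compounds for about 24 h before the protease read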
# Method in brief: as §1
# [5] = molecular target: Cytochrome P450 3A4 (Homo sapiens) (UniProt P08684); experiment: qHTS for inhibitors of CYP3A4 against the NCATS DSHEA and TCM libraries (AID 1919971); note: potency is the fitted concentration of half-maximal effect
# Method in brief: (§2)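 Read-out is luminescence after P450-Glo detection (30 min, RT). Before that: 15 min compound–enzyme preincubation, then 30-45 min reaction with 1x NADPH regeneration solution, substrate concentration isoform-specific.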
# [6] = molecular target: Cytochrome P450 2C9 (Homo sapiens) (UniProt P11712); experiment: qHTS for inhibitors of CYP2C9 against the NCATS DSHEA and TCM libraries (AID 1919973); note: potency is the fitted concentration of half-maximal effect
# Method in brief: as §2
# [7] = molecular target: Cytochrome P450 2C19 (Homo sapiens) (UniProt P33261); experiment: qHTS for inhibitors of CYP2C19 against the NCATS DSHEA and TCM libraries (AID 1919974);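 note: luminescence from luciferin released by CYP2C19 oxidation of a pro-luciferin substrate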; note: potency is the fitted concentration of half-maximal effect
# Method in brief: as §2
# [8] = KB-3-1 P-gp reporter qHTS against the NCATS DSHEA and TCM libraries (AID 1919975)
# Method in brief: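 Cell viability by CellTiter-Glo luminescence following ~72 h compound exposure (concentration-response). Uses parental, non-P-gp-overexpressing KB-3-1 line, 500 cells/well in DMEM/10% FBS, attached ~4 h before dosing.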
# [9] = qHTS Counterscreen for compound interference against the NCATS DSHEA and TCM libraries (AID 1919978); details: firefly luciferase detection reagent interference, luminescence;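 note: compounds preincubated with 1 µM D-luciferin or buffer before detection reagent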
# Method in brief: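 With 1 uM D-luciferin or phosphate buffer only, compounds at final 19.5 nM–39.8 uM were incubated for 15 min at room temperature. Luciferase detection reagent was then added, and luminescence was measured after a further 30 min at room temperature.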
# [10] = Dual reporter qHTS for agonist of Pregnane X Receptor (hPXR) against the NCATS DSHEA and TCM libraries: Fluorescence readout (AID 1920058)
# Method in brief: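 HepG2 hPXR-Luc, 2000 cells/well, 5 h attach; cpds ~24 h, 37 °C/5% CO2; CellTiter-Fluor 1 h; fluor. Ex/Em 405/540 nm = viability.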
# [11] = molecular target: Nuclear receptor subfamily 1 group I member 2 (Homo sapiens) (UniProt O75469); experiment: Dual reporter qHTS for antagonist of Pregnane X Receptor (hPXR) against the NCATS DSHEA and TCM libraries: Luminescence Readout (AID 1920060);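 note: HepG2 cells carrying hPXR luciferase reporter stimulated with rifampicin at 2 µM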
# Method in brief: (§3)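 Antagonist mode: rifampicin 2 uM final co-added with compounds to hPXR-LucHepG2 cells for 24 h at 37C. Viability by CellTiter-Fluor, Ex/Em 405/540 nm, 1 h; reporter by ONE-Glo luminescence.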
# [12] = Dual reporter qHTS for antagonist of Pregnane X Receptor (hPXR) against the NCATS DSHEA and TCM libraries: Fluorescence Readout (AID 1920061)
# Method in brief: as §3
# [13] = molecular target: Nuclear receptor subfamily 1 group I member 3 (Homo sapiens) (UniProt Q14994); experiment: Primary qHTS for agonist of constitutive androstane receptor (CAR) against the NCATS DSHEA and TCM libraries (AID 1794839); note: potency is the fitted concentration of half-maximal effect
# Method in brief: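 Agonist mode in presence of hCAR antagonist PK11195 (0.75 µM final): test substances, 24 h, 37 °C, on HepG2-CYP2B6-hCAR cells. Same-well readouts: fluorescence viability, then ONE-Glo luminescence; CITCO as reference agonist.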
# [14] = molecular target: Cytochrome P450 2D6 (Homo sapiens) (UniProt P10635); experiment: qHTS for inhibitors of CYP2D6 against the NCATS DSHEA and TCM libraries (AID 1919972)
# Method in brief: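 Luminescent P450-Glo read-out of CYP2D6 turnover of a luciferin substrate after NADPH-driven reaction of 30-45 min at room temperature. Compounds were first preincubated 15 min with enzyme at titrated concentrations; quinidine was the intraplate control.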
# [15] = molecular target: Cytochrome P450 1A2 (Homo sapiens) (UniProt P05177); experiment: qHTS for inhibitors of CYPIA2 against the NCATS DSHEA and TCM libraries (AID 1919976);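 note: light from luciferin formed by CYP1A2 from a pro-luciferin substrate; series mostly up to about 37 µM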
# Method in brief: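 CYP1A2 + luciferin substrate, 100 mM KPO4-type buffer; cmpd 15 min RT; 1x NADPH regen, 30-45 min RT dark; detection reagent 30 min RT; luminescence. Minus-enzyme wells as background; furafylline intraplate control.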
# [16] = molecular target: Nuclear receptor subfamily 1 group I member 2 (Homo sapiens) (UniProt O75469); experiment: Dual reporter qHTS for agonist of Pregnane X Receptor (hPXR) against the NCATS DSHEA and TCM libraries: Luminescence readout (AID 1920059)
# Method in brief: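 hPXR-LucHepG2 cells in phenol red-free DMEM with 5% charcoal-stripped FBS, 2000 cells/well, attached 5 h, then exposed 24 h at 37C to compounds; rifampicin as positive agonist control (2.8 nM–92 uM). Luciferase luminescence read.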
# [17] = molecular target: Mitogen-activated protein kinase 10 (Mus musculus) (UniProt Q61831); experiment: JNK3 AlphaScreen Assay (AID 530; active = well fitted curve in either direction with a large enough effect, not every such curve was filed as active;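 note: kinase came from lysate of stimulated human HepG2 cells; signal reports phosphorylation of biotinylated GST-cJun 1-79 at Ser73 with 10 µM ATP; series mostly up to about 57 µM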)
# Method in brief: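 Inhibitors reduce antibody binding to phosphorylated biotin-cJun, lowering AlphaScreen luminescence. Lysates from HepG2 cells pre-activated by IL-1beta plus TNF-alpha supplied JNK3; compounds were titrated.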
# Sequence of Cytochrome P450 2D6 (Homo sapiens) (P10635 whole entry, looked up): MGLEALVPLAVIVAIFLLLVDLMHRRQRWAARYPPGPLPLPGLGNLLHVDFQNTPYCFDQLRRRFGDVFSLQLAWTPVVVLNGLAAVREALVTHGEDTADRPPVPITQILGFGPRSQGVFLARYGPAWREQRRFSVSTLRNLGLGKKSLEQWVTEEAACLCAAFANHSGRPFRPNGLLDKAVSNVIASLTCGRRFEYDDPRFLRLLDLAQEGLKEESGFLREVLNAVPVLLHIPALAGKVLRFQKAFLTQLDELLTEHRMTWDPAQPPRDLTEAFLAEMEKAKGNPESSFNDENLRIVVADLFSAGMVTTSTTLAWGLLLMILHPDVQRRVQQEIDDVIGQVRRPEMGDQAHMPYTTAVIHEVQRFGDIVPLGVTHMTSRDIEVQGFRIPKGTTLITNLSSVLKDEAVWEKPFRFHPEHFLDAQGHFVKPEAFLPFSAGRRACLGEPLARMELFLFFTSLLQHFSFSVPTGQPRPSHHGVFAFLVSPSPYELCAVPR
# Sequence of Nuclear receptor subfamily 1 group I member 3 (Homo sapiens) (Q14994 whole entry, looked up): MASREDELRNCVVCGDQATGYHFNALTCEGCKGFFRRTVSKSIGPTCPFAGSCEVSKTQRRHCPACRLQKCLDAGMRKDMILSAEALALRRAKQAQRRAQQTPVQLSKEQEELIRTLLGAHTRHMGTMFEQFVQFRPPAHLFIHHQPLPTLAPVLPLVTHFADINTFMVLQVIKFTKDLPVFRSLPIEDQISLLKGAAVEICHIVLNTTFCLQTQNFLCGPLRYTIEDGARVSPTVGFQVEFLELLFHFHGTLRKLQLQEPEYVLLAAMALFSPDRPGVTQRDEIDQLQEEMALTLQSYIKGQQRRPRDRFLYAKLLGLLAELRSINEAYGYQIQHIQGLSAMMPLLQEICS
# Sequence of Cytochrome P450 2C9 (Homo sapiens) (P11712 whole entry, looked up): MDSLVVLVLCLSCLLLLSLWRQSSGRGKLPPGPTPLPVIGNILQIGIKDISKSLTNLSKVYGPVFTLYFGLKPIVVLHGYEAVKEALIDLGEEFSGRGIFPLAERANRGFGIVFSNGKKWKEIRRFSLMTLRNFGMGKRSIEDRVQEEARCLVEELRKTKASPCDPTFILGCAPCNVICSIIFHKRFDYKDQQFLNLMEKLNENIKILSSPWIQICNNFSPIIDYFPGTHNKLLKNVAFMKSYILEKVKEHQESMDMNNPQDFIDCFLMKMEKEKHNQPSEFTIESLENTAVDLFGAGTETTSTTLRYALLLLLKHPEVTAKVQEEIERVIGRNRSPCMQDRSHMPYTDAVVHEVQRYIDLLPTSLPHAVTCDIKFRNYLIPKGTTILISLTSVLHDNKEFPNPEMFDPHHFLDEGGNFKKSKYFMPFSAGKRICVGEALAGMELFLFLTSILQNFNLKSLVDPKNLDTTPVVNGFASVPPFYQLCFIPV
# Sequence of Cytochrome P450 2C19 (Homo sapiens) (P33261 whole entry, looked up): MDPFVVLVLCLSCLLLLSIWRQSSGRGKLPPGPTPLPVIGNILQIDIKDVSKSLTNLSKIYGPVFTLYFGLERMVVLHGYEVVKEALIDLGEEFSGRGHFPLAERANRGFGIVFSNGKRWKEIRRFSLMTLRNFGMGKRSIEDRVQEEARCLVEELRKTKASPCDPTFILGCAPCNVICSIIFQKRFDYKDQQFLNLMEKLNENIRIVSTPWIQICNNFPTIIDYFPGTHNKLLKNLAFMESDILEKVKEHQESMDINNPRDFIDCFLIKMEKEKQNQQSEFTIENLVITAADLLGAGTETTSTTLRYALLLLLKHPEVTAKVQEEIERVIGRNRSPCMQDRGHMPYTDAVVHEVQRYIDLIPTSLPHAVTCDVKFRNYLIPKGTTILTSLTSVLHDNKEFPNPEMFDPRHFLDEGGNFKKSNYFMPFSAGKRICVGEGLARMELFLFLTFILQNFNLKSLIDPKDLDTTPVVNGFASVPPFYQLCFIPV
# Sequence of Nuclear receptor subfamily 1 group I member 2 (Homo sapiens) (O75469 whole entry, looked up): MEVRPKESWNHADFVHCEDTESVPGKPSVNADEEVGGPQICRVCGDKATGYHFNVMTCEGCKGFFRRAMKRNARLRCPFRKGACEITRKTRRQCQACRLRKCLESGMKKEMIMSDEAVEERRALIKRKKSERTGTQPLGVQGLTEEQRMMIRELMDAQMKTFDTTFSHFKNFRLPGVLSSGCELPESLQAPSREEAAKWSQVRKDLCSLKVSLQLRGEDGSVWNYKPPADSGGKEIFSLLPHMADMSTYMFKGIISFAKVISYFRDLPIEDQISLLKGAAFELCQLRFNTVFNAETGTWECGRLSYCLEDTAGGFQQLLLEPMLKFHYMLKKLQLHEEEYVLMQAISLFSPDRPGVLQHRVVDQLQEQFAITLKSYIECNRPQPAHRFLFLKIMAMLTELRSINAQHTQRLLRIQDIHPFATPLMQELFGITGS
# Sequence of Cytochrome P450 3A4 (Homo sapiens) (P08684 whole entry, looked up, canonical isoform): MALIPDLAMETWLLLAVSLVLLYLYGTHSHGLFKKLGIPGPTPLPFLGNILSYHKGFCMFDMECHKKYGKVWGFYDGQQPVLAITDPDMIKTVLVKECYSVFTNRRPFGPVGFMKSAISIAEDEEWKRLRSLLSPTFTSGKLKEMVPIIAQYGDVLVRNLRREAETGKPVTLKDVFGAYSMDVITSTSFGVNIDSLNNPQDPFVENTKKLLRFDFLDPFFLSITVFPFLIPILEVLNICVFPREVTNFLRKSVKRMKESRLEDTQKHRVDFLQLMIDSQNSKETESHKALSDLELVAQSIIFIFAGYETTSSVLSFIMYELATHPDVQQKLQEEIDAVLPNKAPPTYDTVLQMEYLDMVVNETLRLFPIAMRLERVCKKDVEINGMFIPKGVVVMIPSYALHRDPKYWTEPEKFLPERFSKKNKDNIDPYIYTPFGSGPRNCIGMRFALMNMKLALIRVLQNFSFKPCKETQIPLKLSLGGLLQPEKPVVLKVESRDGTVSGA
# Sequence of Cytochrome P450 1A2 (Homo sapiens) (P05177 whole entry, looked up): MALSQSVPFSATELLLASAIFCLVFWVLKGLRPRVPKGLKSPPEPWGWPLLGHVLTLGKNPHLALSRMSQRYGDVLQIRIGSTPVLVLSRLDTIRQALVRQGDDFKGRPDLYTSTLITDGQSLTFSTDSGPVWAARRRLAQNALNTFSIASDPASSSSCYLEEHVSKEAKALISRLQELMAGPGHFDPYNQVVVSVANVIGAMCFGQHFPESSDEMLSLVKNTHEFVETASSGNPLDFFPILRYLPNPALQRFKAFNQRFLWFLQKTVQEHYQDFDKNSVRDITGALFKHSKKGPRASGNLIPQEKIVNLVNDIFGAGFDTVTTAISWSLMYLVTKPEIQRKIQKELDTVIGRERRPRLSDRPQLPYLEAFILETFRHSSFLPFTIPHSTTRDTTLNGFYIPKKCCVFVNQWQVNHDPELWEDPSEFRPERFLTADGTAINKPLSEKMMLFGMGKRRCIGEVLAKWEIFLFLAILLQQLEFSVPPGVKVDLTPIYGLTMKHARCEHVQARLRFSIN
Structure (SMILES),outcome [1],outcome [2],outcome [3],outcome [4],Potency [5],Potency [6],Potency [7],outcome [8],max response [9] [%],outcome [10],outcome [11],outcome [12],Potency [13],Potency [14],Potency [15],Potency [16],Potency [17]
CCCCCCCCC/C=C/C(=O)CCc1ccc(O)c(OC)c1,inactive,inactive,inactive,inactive,15.8 µM (active),11.2 µM (active),3.98 µM (active),inactive,4.66,inactive,inactive,inactive,,,,,
C=C1C[C@@]23CC[C@H]4[C@@](C)(CCC[C@@]4(C)C(=O)O[C@@H]4O[C@H](CO)[C@@H](O)[C@H](O)[C@H]4O[C@@H]4O[C@H](CO)[C@@H](O)[C@H](O)[C@H]4O)[C@@H]2CC[C@]1(O[C@@H]1O[C@H](CO)[C@@H](O)[C@H](O)[C@H]1O[C@@H]1O[C@H](CO)[C@@H](O)[C@H](O)[C@H]1O)C3,inactive,inactive,inactive,,inactive,inactive,inactive,inactive,4.27,inactive,inactive,inactive,inactive,inactive,inactive,inactive,
COc1ccc(/C=C/c2cc(OC)cc(=O)o2)cc1,inactive,inactive,inactive,inactive,,inactive,,inactive,0.752,inactive,inactive,inactive,14.1 µM (active),inactive,,,inactive
C=C1C[C@@]23CC[C@H]4[C@@](C)(CCC[C@@]4(C)C(=O)O[C@@H]4O[C@H](CO)[C@@H](O)[C@H](O)[C@H]4O)[C@@H]2CC[C@]1(O[C@@H]1O[C@H](CO)[C@@H](O)[C@H](O[C@@H]2O[C@H](CO)[C@@H](O)[C@H](O)[C@H]2O)[C@H]1O[C@@H]1O[C@@H](C)[C@H](O)[C@@H](O)[C@H]1O)C3,inactive,inactive,inactive,inactive,,inactive,inactive,inactive,2.19,inactive,inactive,inactive,inactive,inactive,,inactive,
CC(=O)OC/C=C/c1ccccc1,inactive,inactive,inactive,inactive,,inactive,,inactive,3.54,inactive,inactive,inactive,inactive,inactive,,inactive,
CC1(C)CC[C@]2(C(=O)O)CC[C@]3(C)C(=CCC4[C@@]5(C)CC[C@H](O)[C@@](C)(CO)C5CC[C@]43C)[C@H]2C1 (some centres not stated),inactive,inactive,inactive,inactive,,inactive,,inactive,-0.0807,inactive,inactive,inactive,inactive,inactive,,inactive,
CCCCCCCCCCCCCC(=O)OCC(O)CO (configuration not stated),inactive,inactive,inactive,inactive,,,,inactive,2.98,inactive,inactive,inactive,inactive,inactive,,inactive,

# Source: PubChem BioAssay (NCATS)
